High-throughput results: PubChem BioAssay, National Center for Advancing Translational Sciences (NCATS)
Hits are enriched below; roughly 12% of the tested compounds scored in any of these assays.
G9a inh: G9a (human) methyltransferase inhibition. actives 8.8% (n = 350,000). AID 504332. Q96KQ7. G9a H3K9 monomethylation, AlphaScreen, 2 h. Potency, µM (titrated, usually from 102 µM), inactives show at the highest dose activity, negative = inhibition, most hits filed as inhibitors; also: % is scaled to controls: 0 for no effect and ±100 for the full control effect; nearly all actives have a fitted effect of over 75% in size
Target sequence (Q96KQ7 913-1193 limits assumed): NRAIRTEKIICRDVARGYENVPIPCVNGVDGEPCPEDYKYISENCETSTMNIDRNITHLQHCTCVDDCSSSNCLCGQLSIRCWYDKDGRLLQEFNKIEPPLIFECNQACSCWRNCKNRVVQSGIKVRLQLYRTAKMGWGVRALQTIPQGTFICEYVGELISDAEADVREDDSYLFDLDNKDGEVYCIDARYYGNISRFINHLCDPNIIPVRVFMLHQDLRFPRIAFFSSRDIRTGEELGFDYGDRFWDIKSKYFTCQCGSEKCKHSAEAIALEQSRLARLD
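Step 1: enzyme (final 20 nM) with compound, 15 min RT. Step 2: substrate peptide 500 nM and SAM 20 uM, 2 h RT. Step 3: anti-H3K9me1 antibody and AlphaScreen beads, 10 min, then plate read.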
BAZ2B block: inhibitors of human BAZ2B bromodomain | actives 4.4% (n = 360,000) | Q9UIF8 | Potency, µM (titrated, usually from 114 µM), without a hit: at the highest dose activity change, negative = inhibition, actives largely listed as inhibitors | AlphaScreen BAZ2B-H3K14Ac peptide displacement; also: % is scaled to controls: 0 for no effect and ±100 for the full control effect; nearly all actives have a fitted effect of over 60% in size
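AlphaScreen displacement of biotin-H3(5-23)K14Ac peptide (50 nM final) from BAZ2B (50 nM final) in PBS pH 7.4, 0.01% Tween-20; complex preformed 30 min RT, then compounds (top 110 uM) 30 min RT, beads 20 min dark.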
L3MBTL1 inh: inhibitors of human L3MBTL1. Q9Y468. AlphaScreen L3MBTL1–H3K9me1 peptide binding. Potency, µM (top dose mostly 57.1 µM), for the others: top-dose activity, negative = inhibition, most hits filed as inhibitors. actives 0.66% (n = 230,000). AID 485360; also: % is scaled to controls: 0 for no effect and ±100 for the full control effect; nearly all actives have a fitted effect of over 60% in size
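AlphaScreen assay: L3MBTL1 (50 nM final) was preincubated 30 min at room temperature with biotinylated H3(1-15)K9me1 peptide (75 nM final), then 30 min with library compounds; streptavidin donor and nickel chelate acceptor beads (10 ug/mL final) added, 30 min dark.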
HP1b chromo inh: inhibitors of HP1-beta chromodomain binding to methylated histone tails | P83916 | AlphaScreen HP1-beta / biotin-H3K9me3 peptide binding | Potency, µM (highest dose often 114 µM), without a hit: top-dose activity change, negative = inhibition, actives largely listed as inhibitors | actives 0.56% (n = 390,000) | AID 540317; also: nearly all actives have a fitted effect of over 70% in size
Target sequence (P83916 whole entry, looked up): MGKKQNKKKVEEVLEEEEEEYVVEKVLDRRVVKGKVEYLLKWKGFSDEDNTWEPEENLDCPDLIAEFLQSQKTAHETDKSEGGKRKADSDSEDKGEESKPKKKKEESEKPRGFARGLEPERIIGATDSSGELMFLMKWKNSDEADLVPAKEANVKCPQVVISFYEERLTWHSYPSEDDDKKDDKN
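Compound inhibition of the preformed complex between 50 nM HP1-beta and 50 nM biotinylated H3K9me3 peptide was read by AlphaScreen. Buffer was PBS pH 7.4 with 0.01% Tween-20. Incubations ran 30 min at room temperature, with 10 ug/mL donor/acceptor beads.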
Sfp PPTase inh: blocks B. subtilis Sfp PPTase activity. AID 1490. Potency, µM, inactives show largest response in the series, negative = inhibition, usual class: inhibitors. Biochemical Sfp PPTase activity, qHTS. actives 3.5% (n = 310,000);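 also: the enzyme is Sfp with the accession as filed and its product quenches rhodamine fluorescence; 0% = enzyme reaction without inhibitor and -100% = no enzyme wells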
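Compounds were incubated with enzyme (final 15 nM) for 15 min at room temperature before substrate addition started the reaction. Fluorescence at 525 nm excitation, 598 nm emission was recorded immediately and after 30 minutes.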
JMJD2A Tudor inh: JMJD2A Tudor domain (human) inhibition; AlphaScreen JMJD2A-Tudor / H3K4me3 peptide binding; Potency, µM (doses to about 114 µM), without a hit: at the top dose activity change, negative = inhibition, most hits filed as inhibitors; actives 4.4% (n = 390,000); also: % is scaled to controls: 0 for no effect and ±100 for the full control effect; nearly all actives have a fitted effect of over 50% in size
The depositor's hits bear a star; ? = inconclusive; . = no result shown; ! = not active in a repeat; [ ] = remark or other dose. Calls follow the shape of the dose curve; as a rule, active = well fitted curve in the direction sought with a large enough effect; inconclusive = small, poorly fitted or top-dose-only effect, or another doubt; inactive = no such curve, though single readings can be large; an effect the other way counts as inactive or inconclusive. Potency is read from the fitted curve at half-maximal effect.

SMILES	G9a inh	BAZ2B block	L3MBTL1 inh	HP1b chromo inh	Sfp PPTase inh	JMJD2A Tudor inh
O=C(Cc1ccc(Cl)cc1)NNC(=O)c1cnccn1	?	6%	-11%	9%	8%	50µM*
Cc1ccc(C(=O)NCC(c2ccco2)S(=O)(=O)c2ccccc2)cc1C (stereo not given)	3%[59 µM]	-3%	.	18%[57 µM]	.	-16%
O=C(CN1CCCC1)Nc1ccc(F)cc1	.	-29%	-3%	26%	?	-10%
CCn1nc(C)c2c(-c3ccccc3)cc(=O)n(C(C)C(=O)NCCc3ccccc3)c21 (stereo not given)	-1%[59 µM]	-15%	.	-12%	.	-18%
COc1ccc(N2CCN(C(=O)CCNS(=O)(=O)c3ccccc3)CC2)cc1	.	-10%	-8%	-13%	21%	?
CCC1=C/C(=C/N(C)c2ccccc2)C(=O)S1	25µM*	-8%	.	?	50µM*	?
CCOc1ccccc1OCCOCCN1CC(C)OC(C)C1 (stereo not given)	16µM*	?	2%	-21%	0%	?
Cc1cccc(Nc2nc(-c3ccc(O)cc3O)cs2)n1	50µM*	?	-11%	-2%	?	?
COCCCNC(=O)c1cc2c(=O)oc3ccc(C)cc3c2s1	4%[59 µM]	-5%	.	36%	.	-2%
CCc1ccc(CNC(=O)C2CCCN(c3nnc(C)c4c(C)n(-c5ccc(OC)cc5)nc34)C2)cc1 (stereo not given)	10µM*	-28%	.	-14%	.	?
CCc1cc2c(cc3c(=O)n(CC(=O)NC4CCC(C)CC4)nc(CC)n32)s1 (stereo not given)	17%[59 µM]	27%	.	40%	.	-3%
CCCSc1ncc(Cl)c(C(=O)N2CCN(c3ccc(OC)cc3)CC2)n1	10µM*	35µM*	.	-11%	.	?
CC1CCc2c(C(=O)NCc3ccco3)csc2C1 (stereo not given)	56µM*	-37%	.	22%	-9%	-6%
COc1ccc(Nc2nc(C(=O)N3CCc4ccccc4C3)cs2)cc1	.	?	3%	?	-4%	45µM*
COc1ccc(S(=O)(=O)N2CCN(Cc3ccc4c(c3)OCO4)CC2)cc1	-5%	?	.	18%	14%	-27%
O=C1c2c([N+](=O)[O-])cc([N+](=O)[O-])cc2S(=O)N1Cc1ccccc1 (stereo not given)	0.89µM*	45µM*	.	?	50µM*	89µM*
CCN(CC)C(=O)c1sc2nc(-c3cccs3)cc(-c3cccs3)c2c1N	32µM*	7%	12%	90%	-6%	1%
COc1cc([N+](=O)[O-])cc(/C=N/N(CCC#N)C(C)=O)c1O	45µM*	?	-3%	11%	13%	-7%
Cc1noc(NS(=O)(=O)c2ccc(NC(=O)c3cccc(S(=O)(=O)N(C)c4ccccc4)c3)cc2)c1C	.	.	.	16%	.	-30%
CN(C)c1ccc(-c2nc3cnccn3c2Nc2cccc(C(F)(F)F)c2)cc1	-41%[59 µM]	?	.	22%	.	-29%
CC1=C(c2ccc(C)cc2)S(=O)(=O)N(Cc2ccc(C(=O)Nc3ccc(C)c(F)c3)cc2)C1=O	3%[59 µM]	-11%	.	?	.	-27%
COc1cc([C@H]2c3cc4c(cc3[C@@H](O[C@H]3O[C@H]5CO[C@@H](C)O[C@H]5[C@@H](O)[C@@H]3O)[C@@H]3COC(=O)[C@H]23)OCO4)cc(OC)c1O	7%[12.7 µM]	.	.	.	25%	.
COc1ccc(C2Oc3cc(OC)cc(OC)c3CC2O)cc1 (stereo not given)	.	.	.	.	-12%	.
Cc1cc(=O)[nH]c2ccc(Cc3ccccc3)cc12	.	.	.	4%	.	-6%
Cc1ccc(C)c(N(C)C(=O)CCNC(=O)Cn2cnc3ccccc3c2=O)c1	-5%[59 µM]	0%	.	13%	.	-18%
SMILES	G9a inh	BAZ2B block	L3MBTL1 inh	HP1b chromo inh	Sfp PPTase inh	JMJD2A Tudor inh
CCN(CC)CCOc1c(C)cccc1Cl	-6%	79µM*	.	18%	-6%	-13%
COc1ccc(C(=O)Oc2c(OC)cc(C(=S)N3CCOCC3)cc2OC)cc1OC	-9%[0.501 µM]	-12%	3%[2.29 µM]	?	40µM*	?
COc1cccc(CSc2nc3n(n2)C(c2cccc(F)c2)C(C(=O)Nc2ccccc2C)=C(C)N3)c1 (stereo not given)	-5%[59 µM]	-2%	.	31%	.	-14%
CCCOc1ccc(CCc2n[nH]c(=S)n2-c2ccccc2)cc1	5.6µM*	-33%	-14%	24%	-10%	-24%
COC(=O)C1=C(C)NC(=O)NC1c1ccc(-c2ccc(F)cc2)o1 (stereo not given)	?	-23%	.	5%	0%	-21%
O=C(CN1CCN(c2ccccn2)CC1)Nc1cccc(F)c1	4%	4%	.	55%	12%	-12%
CCCC(C)NC(=O)c1c2c(nc3ccccc13)CCC2 (stereo not given)	-43%	50µM*	?	10%	1%	-32%
C#CCOCCOCCOCCNc1nc(N2CCN(C(=O)CCCCCCCCCCNC(=O)[C@H](CCCN=C(N)N)n3cc(C[C@@H](C)CC)nn3)CC2)nc(N2CCN(C(=O)CCCCCCCCCCNC(=O)[C@@H]([C@H](C)CC)n3cc(CCCCCN)nn3)CC2)n1	10%[2.33 µM]	56µM*	-28%	.	.	.
COc1cc2nc(SCc3ccc(F)cc3)n(Cc3cccs3)c(=N)c2cc1OC	21%[12.7 µM]	?	-2%	29%	9%	-31%
N#Cc1c(C(F)(F)F)cc(-c2ccco2)nc1SCc1ccncc1	?	7%	-1%	60%	-4%	4%
CN(C)C(=S)c1ccccc1	10µM*	-11%	-4%	?	20µM*	?
CCOc1ccc(CNC(=O)C2Cc3cc(S(=O)(=O)N4CCCCCC4)ccc3N2C(C)=O)cc1 (stereo not given)	?	?	.	28%	.	-15%
c1ccc(Nc2nc(NCc3ccco3)nc3nccnc23)cc1	.	.	.	137%	.	-18%
CSc1ccccc1NC(=O)c1ccc([N+](=O)[O-])cc1	32µM*	?	-12%	?	56µM*	-33%
COc1ccc(NC(=O)C2=CC(c3ccc4c(c3)OCO4)=NS(=O)(=O)N2C)cc1OC	-9%[59 µM]	0%	.	15%	.	-11%
COC(=O)c1ccccc1NC(=O)/C=C/c1ccco1	5%[59 µM]	-11%	?	-16%	50µM*	-34%
CC(C)(C)Nc1nc(SCC(=O)Nc2ccccc2Cl)nc(N2CCOCC2)n1	.	79µM*	.	14%	-6%	-20%
COc1ccc(-n2nc(C(=O)NCC(=O)NCCCN3CCCCCC3)c3ccccc3c2=O)cc1Cl	25µM*	-2%	9%	26%	-21%	-17%
CN(C)S(=O)(=O)c1ccc(C(=O)Nc2nnc(-c3cccs3)o2)cc1	11%	?	17%	66%	10%	79µM*
Cc1ccc(C2=Nc3ccccc3NC(c3ccncc3)=N2)cc1	?	?	.	-4%	.	?
Cc1cccc(OCCOCCSc2ncccn2)c1	9%[12.7 µM]	11%	.	45%	8%	9%
Cc1ccc2nc(Cl)c(/C=N/Nc3ccc(C(=O)O)cc3)cc2c1	50µM*	?	.	32%	-22%	-25%
COc1cc(CN2CCN(Cc3ccco3)CC2)cc(OC)c1	8.9µM*	25µM*	.	?	?	0.79µM*
Cc1ccccc1OCc1nnc(SCCN2CCCC2)n1-c1ccccc1	-32%	79µM*	-1%	23%	2%	-4%
